Measurements taken from PubChem BioAssay AID1159580 (chemical genetic matrix, 2015).
The campaign covered roughly 5,500 compounds. About 2,000 (36%) were called active. About 18% were inconclusive and are not listed. Rule as the data show it: active = normalized growth mostly below about 0.91 (no sharp cut-off); inconclusive = no clear call, values can overlap the other calls; inactive = mostly above about 0.92. This is one part of the list.

Test: chemical genetic growth profiling, strain panel (AID 1159580);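 also: tested at 20 µM; growth read once vehicle control cultures reached saturation at 30 °C; 1 = growth at the plate median or of vehicle wells; lower values mean less growth of the strain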
Conditions: S. cerevisiae deletion strains, growth OD

Measured: normalized growth

O=C(O)c1ccccc1
inactive: locus YAL021C, strain ccr4, active compounds read low 0.97 | locus YAL026C, strain drs2, active compounds read low 0.962 | locus YAL030W, strain snc1, active compounds read low 0.977 | locus YBL061C, strain skt5, active compounds read low 0.975 | locus YBR009C, strain hhf1, active compounds read low 0.981 | locus YBR023C, strain chs3, active compounds read low 0.981 | locus YBR171W, strain sec66, active compounds read low 0.957 | locus YBR231C, strain swc5, active compounds read low 0.974 | locus YBR279W, strain paf1, active compounds read low 0.981 | locus YCL011C, strain gbp2, active compounds read low 0.954 | locus YCL016C, strain dcc1, active compounds read low 0.962 | locus YCL061C, strain MRC1, active compounds read low 0.966 | locus YCL069W, strain vba3, active compounds read low 0.986 | locus YCR088W, strain abp1, active compounds read low 0.996 | locus YDL005C, strain med2, active compounds read low 0.973 | locus YDL040C, strain nat1, active compounds read low 0.994 | locus YDR001C, strain nth1, active compounds read low 0.973 | locus YDR069C, strain doa4, active compounds read low 0.958 | locus YDR137W, strain rgp1, active compounds read low 0.975 | locus YDR159W, strain sac3, active compounds read low 0.966 | locus YDR195W, strain ref2 1.02 | locus YDR297W, strain sur2, active compounds read low 0.979 | locus YDR334W, strain swr1, active compounds read low 0.911 | locus YDR335W, strain msn5, active compounds read low 0.976 | locus YDR392W, strain spt3, active compounds read low 0.962 | locus YEL003W, strain gim4, active compounds read low 0.988 | locus YEL037C, strain rad23, active compounds read low 0.988 | locus YEL061C, strain CIN8 (second series), active compounds read low 0.971 | locus YER015W, strain faa2, active compounds read low 0.987 | locus YER016W, strain bim1, active compounds read low 0.983 | locus YER111C, strain swi4, active compounds read low 0.971 | locus YER155C, strain BEM2 (second series), active compounds read low 0.962 | locus YFR010W, strain ubp6, active compounds read low 0.958 | locus YGL167C, strain pmr1, active compounds read low 0.956 | locus YGL173C, strain kem1, active compounds read low 0.956 | locus YGL227W, strain vid30, active compounds read low 0.97 | locus YGL240W, strain doc1, active compounds read low 0.959 | locus YGL253W, strain hxk2, active compounds read low 0.965 | locus YHR013C, strain ard1, active compounds read low 0.962 | locus YHR027C, strain rpn1, active compounds read low 0.944 | locus YHR030C, strain SLT2, active compounds read low 0.894 | locus YHR079C, strain IRE1, active compounds read low 0.891 | locus YHR142W, strain chs7, active compounds read low 0.928 | locus YJL092W, strain hpr5, active compounds read low 0.966 | locus YJL095W, strain BCK1 (second series), active compounds read low 0.989 | locus YJL095W, strain BCK1, active compounds read low 0.893 | locus YJL115W, strain asf1, active compounds read low 0.945 | locus YJL129C, strain trk1, active compounds read low 0.987 | locus YJL154C, strain vps35, active compounds read low 0.975 | locus YJL164C, strain tpk1, active compounds read low 1 | locus YJL166W, strain qcr8, active compounds read low 0.969 | locus YJL187C, strain SWE1, active compounds read low 0.982 | locus YJR066W, strain TOR1, active compounds read low 0.863 | locus YKL160W, strain elf1, active compounds read low 0.965 | locus YKR026C, strain gcn3, active compounds read low 0.978 | locus YLL001W, strain dnm1, active compounds read low 0.948 | locus YLL026W, active compounds read low 0.982 | locus YLL041C, strain sdh2, active compounds read low 0.966 | locus YLR027C, strain aat2, active compounds read low 0.967 | locus YLR221C, strain rsa3, active compounds read low 0.927 | locus YLR258W, strain gsy2, active compounds read low 0.989 | locus YLR262C, strain YPT6 (second series), active compounds read low 0.998 | locus YLR320W, strain mms22, active compounds read low 0.943 | locus YLR342W, strain FKS1, active compounds read low 0.972 | locus YLR357W, strain rsc2, active compounds read low 0.969 | locus YLR370C, strain arc18, active compounds read low 0.949 | locus YLR384C, strain iki3, active compounds read low 0.958 | locus YML120C, strain ndi1, active compounds read low 0.948 | locus YMR058W, strain fet3, active compounds read low 0.951 | locus YMR125W, strain sto1, active compounds read low 0.98 | locus YMR129W, active compounds read low 0.988 | locus YMR205C, strain PFK2, active compounds read low 0.967 | locus YMR231W, strain pep5, active compounds read low 0.987 | locus YNL071W, strain lat1, active compounds read low 0.988 | locus YNL183C, strain NPR1, active compounds read low 0.84 | locus YNL209W, strain ssb2, active compounds read low 0.975 | locus YNL248C, strain rpa49, active compounds read low 0.966 | locus YNL322C, strain KRE1 (second series), active compounds read low 0.933 | locus YNR049C, strain mso1, active compounds read low 0.955 | locus YOR001W, strain rrp6, active compounds read low 0.965 | locus YOR070C, strain gyp1, active compounds read low 0.985 | locus YOR080W, strain dia2, active compounds read low 0.963 | locus YOR083W, strain WHI5, active compounds read low 0.961 | locus YOR106W, strain vam3, active compounds read low 0.923 | locus YOR265W, strain rbl2, active compounds read low 0.981 | locus YOR270C, strain vph1, active compounds read low 0.98 | locus YOR290C, strain snf2, active compounds read low 0.907 | locus YPL051W, strain arl3, active compounds read low 0.989 | locus YPL078C, strain atp4, active compounds read low 0.974 | locus YPL106C, strain sse1, active compounds read low 0.962 | locus YPL240C, strain hsp82, active compounds read low 0.996 | locus YPL256C, strain CLN2, active compounds read low 0.855
active: locus YLR113W, strain HOG1, active compounds read low 0.78 | locus YOR231W, strain MKK1, active compounds read low 0.86
